Epigenetic reg: Quantitative High-Throughput Screen for Regulators of Epigenetic Control; murine LDR cells, GFP reporter derepression, 30 h; Potency, µM (titrated, usually from 53.9 µM), inactives show top-dose GFP activation, hits mostly activators; 0.2% of 280,000 active; AID 1865, 2009; also: potency is read from the fitted curve at half-maximal effect; % of control where 0% means no effect; nearly all actives have a fitted effect of over 60% in size
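Murine LDR cells carrying a silenced, genomically integrated CMV-driven GFP reporter were exposed to compound for 30 hours at 37 C. After PBS washes, GFP-positive cells (20–120 um objects) were counted by laser-scanning microplate cytometry.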
B2AR arrestin: qHTS assay of beta-arrestin-biased ligands of beta2-adrenergic receptor. 0.02% of 330,000 active. beta-arrestin recruitment to beta2AR, cell-based reporter. Beta-2 adrenergic receptor (Homo sapiens), P07550. Potency, µM (top dose mostly 46.1 µM), inactives show at the highest dose activation, actives largely listed as activators. AID 492947, 2010;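 also: potency is read from the fitted curve at half-maximal effect; 0% = DMSO controls and full agonism = EC100 isoproterenol or metaproterenol; nearly all actives have a fitted effect of over 65% in size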
Target sequence (P07550 whole entry, looked up): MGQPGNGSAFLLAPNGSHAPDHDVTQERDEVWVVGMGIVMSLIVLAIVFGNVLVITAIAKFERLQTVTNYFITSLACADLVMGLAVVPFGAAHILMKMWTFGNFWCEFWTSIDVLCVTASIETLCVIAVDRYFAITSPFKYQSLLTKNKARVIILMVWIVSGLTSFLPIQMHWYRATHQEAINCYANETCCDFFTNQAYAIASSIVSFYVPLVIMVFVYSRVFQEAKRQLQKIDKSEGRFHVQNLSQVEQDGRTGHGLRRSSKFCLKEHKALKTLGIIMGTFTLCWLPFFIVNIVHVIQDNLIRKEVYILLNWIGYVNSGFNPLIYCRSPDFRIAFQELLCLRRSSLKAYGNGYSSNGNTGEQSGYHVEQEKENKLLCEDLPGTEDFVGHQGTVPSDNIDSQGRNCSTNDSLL
PINK1 modulator: A Quantitative High throughput Screen to Identify Chemical Modulators of PINK1 Expression | PINK1 immunofluorescence, high-content cytometry, 24 h | Potency, µM (highest dose often 76.6 µM), inactives show at the highest dose activation (PINK1 increase), hits mostly activators | 0.2% of 410,000 active | AID 624263, 2012; active = well fitted activation curve with a large enough effect; inconclusive = small, poorly fitted or top-dose-only effect; cell line not stated here; also: potency is read from the fitted curve at half-maximal effect; % of control where 0% means no effect; nearly all actives have a fitted effect of over 65% in size
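PINK1 protein, normally rapidly degraded, was detected by immunofluorescence after 24 hour compound treatment of a stable cell line. Titration data (5 concentrations) came from laser-scanning cytometry, with CCCP-treated wells as controls.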
IL2 activator: qHTS of IL-2 Activators; IL-2 activation reporter assay, cell-based qHTS; stimulated with anti-CD3/CD4/CD28 beads; in transgenic mouse T cells; activation, % (series mostly up to about 46 µM); 0.065% of 360,000 active; in the data active = activation above about 50%; inconclusive = mostly about 30% to 49%; also: 0% is about no effect
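EGFP and DsRed fluorescence is measured by plate cytometry in unstimulated transgenic mouse T cells exposed to compound for 60 minutes, then stimulated 18 hours at 37 degrees C with anti-CD3/anti-CD4 beads plus anti-CD28.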
PKM2 act: qHTS Assay for Activators of Human Muscle isoform 2 Pyruvate Kinase | Pyruvate kinase PKM (Homo sapiens), P14618 | purified PKM2, Kinase-Glo ATP luminescence, activation; response scale: 0% is enzyme alone, no compound | Potency, µM (titrated, usually from 57.5 µM), for the others: at the top dose activation, usual class: activators | 0.34% of 260,000 active; also: potency is read from the fitted curve at half-maximal effect; % is scaled to controls: 0 for no effect and ±100 for the full control effect; nearly all actives have a fitted effect of over 55% in size
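Purified hPK-M2 (>95%) run at intermediate activity with 0.1 mM ADP and 0.5 mM PEP in 50 mM imidazole pH 7.2, KCl, MgCl2; 1 h room temperature. ATP formed read by Kinase-Glo luminescence; normalized to uninhibited and no-enzyme controls.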
The depositor's hits bear a star; ? = inconclusive; · = not tested or not shown; [ ] = dose if it differs, or a comment. This is a sample that favours compounds with a hit; in the whole collection about 0.58% have one here. Unless noted, calls follow the shape of the dose curve; as a rule, active = well fitted curve in the direction sought with a large enough effect; inconclusive = small, poorly fitted or top-dose-only effect, or another doubt; inactive = no such curve, though single readings can be large; an effect the other way counts as inactive or inconclusive.

SMILES	Epigenetic reg	B2AR arrestin	PINK1 modulator	IL2 activator	PKM2 act
Cc1cccc(NS(=O)(=O)c2ccc3c(c2)CCC(=O)N3)c1	·	0%	5%	0	4µM*
O=C(NC1CCCCC1)C(c1ccc(F)cc1)N(Cc1ccco1)C(=O)Cn1nnc2ccccc21 (centres undefined)	0%	0%	14µM*	1	-1%
CCCS(=O)(=O)Nc1c(C(=O)OC)[nH]c2ccccc12	-11%	-1%	-2%	0	5%
C=Cc1ccc(C(=O)N2CCc3c(cnc(C)c3CNC(=O)c3ccc4c(c3)OCO4)C2)cc1	·	·	-1%	·	·
O=c1[nH]c(N/N=C/c2cc3c(cc2[N+](=O)[O-])OCO3)nc2ccccc12	?	0%	19%	0	40µM*
COc1ccc(C(=O)C/C(=C\C(=O)c2ccc(C)cc2)c2ccccc2)cc1	-2%	0%	25µM*	-3	-3%
COc1ccc(N2C(=O)CC(Sc3nnnn3-c3ccc(F)cc3)C2=O)cc1 (centres undefined)	?	0%	0%	-1	28µM*
O=C(c1ccc(NC(=S)Nc2ccc(Cl)c(Cl)c2)cc1)N1CCCC1	0%	0%	28µM*	-3	-11%
CN(c1ccccc1)S(=O)(=O)c1ccc(Cl)c(C(=O)Nc2ccc(-c3nc4ccccc4[nH]3)cc2)c1	-1%	0%	11µM*	1	-1%
O=C(CSc1nc2ccccc2n1Cc1ccccc1Cl)N/N=C/c1ccccc1C(=O)O	-2%	0%	1%	-1	25µM*
CCOC(=O)Cc1nnc2c(Nc3ccc(Cl)cc3)nc3nonc3n12	0%	0%	45µM*	-2	0%
Cc1ccc(NS(=O)(=O)c2ccc3c(c2)CC(=O)N3)cc1C	·	0%	2%	1	14µM*
COCCn1c(N)c(Sc2ccc(C)cc2)c(=O)[nH]c1=O	·	-1%	3%	-3	·
CCOC(=O)C(C(=O)OCC)c1cc(Br)c2noc3c2c1C(=O)c1ccccc1-3	3.5µM*	0%	1%	2	-7%
Cc1cc(C)n(Cc2cccc(C(=O)NCC3Cc4cccc(-c5ncccn5)c4O3)c2)n1 (centres undefined)	·	·	-1%	·	·
COc1cccc(CN2CCCC(c3nc(C)ncc3-c3ccc(F)cc3)C2)c1OC (centres undefined)	·	·	0%	·	·
CN(C)S(=O)(=O)c1cccc(-n2sc3ccccc3c2=O)c1	-1%	0%	2%	0	2.8µM*
OC1(c2ccc3c(c2)CN(Cc2ccccn2)CCO3)CCN(c2ccccc2F)CC1	·	·	1%	·	·
Cc1ccccc1N=Cc1c(O)n(-c2nccs2)c(=O)c2ccccc12	1%	1%	3%	2	6%
Cc1cc(-c2ccnc(-n3ncc(C(=O)NCCc4cccnc4)c3C)n2)c(C)s1	·	·	1%	·	·
CC1=C/C(=N\NC(=S)NCc2ccccc2)CC1	13µM*	7.1µM*	0%	-1	3%
CCOc1ccc(NC(=O)c2sc3nc4c(c(-c5ccc(OC)cc5)c3c2N)C(=O)CC(C)(C)C4)cc1	11µM*	·	3%	·	·
Cc1ccc(S(=O)(=O)Nc2ccc(-c3nnc(SCC#N)n3C)cc2)cc1	1%	0%	-1%	3	20µM*
COc1ccc2o/c(=N/NC(=O)c3cccs3)c(C(N)=O)cc2c1	18µM*	0%	6%	0	-10%
CN(C)CC(C)(O)c1ccc2c(c1)CN(Cc1cnn(-c3ccccc3)c1)CCO2 (centres undefined)	·	·	0%	·	·
SMILES	Epigenetic reg	B2AR arrestin	PINK1 modulator	IL2 activator	PKM2 act
Cc1occc1C(=O)N/N=C/c1ccc(-c2ccccc2)cc1	·	0%	10%	0	-17%
COc1cc(=O)n2c(c1C(=O)N(C)Cc1nonc1C)CCN(Cc1c(F)cccc1F)CC2	·	·	1%	·	·
CCOC(=O)c1ccc(-c2ccc(/C=C(\C#N)C(=O)NCc3cccs3)o2)cc1	2%	0%	17%	61*	-9%
CCn1cc(CNC(=O)c2cc(-c3ccc(C)cc3)nc3ccc(Br)cc23)c(C)n1	16µM*	·	0%	·	·
CCS(=O)(=O)Nc1cccc(C2=NN(C(C)=O)C(c3cccs3)C2)c1 (centres undefined)	-3%	0%	5%	1	14µM*
N#C/C(=C/c1ccc(N2CCCCC2)o1)c1cccc(F)c1	6.3µM*	4%	7.1µM*	4	?
CCCc1sc(N/N=C/c2ccccn2)nc1-c1ccc(F)cc1	-1%	-1%	13µM*	-3	-1%
COc1ccccc1N=Cc1c(C)c(C#N)c2[nH]c3ccccc3n2c1=O	-5%	0%	8%	126*	2%
OCCCNCc1cc2cc3c(cc2nc1N1CCN(c2cccc(Cl)c2)CC1)OCO3	·	·	-1%	·	·
Cc1ccc(NS(=O)(=O)c2ccc3c(c2)c(=O)n(C)c(=O)n3C)cc1F	0%	0%	-1%	-2	4.5µM*
Cc1ccc(Nc2c(-c3ccccn3)nc3cc(C)ccn23)cc1	1%	3%	?	-1	-1%
COc1ccc(/C=C2\OC(=S)N(C)C2=O)cc1	2%	0%	-2%[38.3 µM]	-5	-2%
COC(=O)c1c(OCc2cccnc2)cc(=O)n2c1CCN(C(=O)c1ccc(OC)c(F)c1)CC2	·	·	1%	·	·
CNC(=O)c1sc2nc(-c3ccc(OC)cc3)cn2c1C	2%	0%	-1%	-1	-3%
Cc1ccc(N(Cc2cc3ccc(C)cc3[nH]c2=O)S(C)(=O)=O)c(C)c1	0%	0%	0%	-3	22µM*
C[N+](C)(C)c1ccc(/C=C/c2ccnc3ccccc23)cc1	·	·	32µM*	·	·
COc1cc(C(c2nnnn2C(C)(C)C)N2CCN(c3nc4ccccc4s3)CC2)ccc1O (centres undefined)	9%	0%	2%	1	25µM*
COc1ccc(CN2CCN(C(C)=O)CC2)cc1OC1CCN(C(=O)c2ccc3[nH]c(C)c(C)c3c2)CC1	·	·	-1%	·	·
OC(c1cccnc1)c1ccc2c(c1)CN(Cc1cn(-c3ccccc3)nc1-c1ccccc1)CCO2 (centres undefined)	·	·	0%	·	·
Cc1cnc(-n2ncc(C(=O)NCC(C)(C)N3CCOCC3)c2C)nc1-c1cccs1	·	·	0%	·	·
CCCCCCCNC1=CC(=O)CC(c2ccccc2)C1 (centres undefined)	0%	0%	40µM*	-3	-2%
Cc1nonc1NC(=O)CSc1nc2cc(Cl)ccc2c2c1CCCC2	2%	0%	?	-1	-2%
Cc1ccc2cc(CN(C)S(C)(=O)=O)c(=O)[nH]c2c1	0%	0%	2%	1	7%
